According to PubChem BioAssay AID493169 (National Center for Advancing Translational Sciences (NCATS), 2011):
Inconclusive results are not listed. A call without a number means that no potency is given here. The source made the active and inactive calls. Calls come from the whole dose curve; as a rule, active = well fitted inhibition curve with a large enough effect; inconclusive = small, poorly fitted or top-dose-only effect; inactive = flat fitted curve, though single readings scatter.

Test: CHOP2 Reporter Counterscreen Assay for Inhibitors of Ubiquitin-specific Protease USP2a;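 note: activated enterokinase alone at 50 pM in a cell-free format rather than USP2a or CHOP2; nearly all actives have a fitted effect of over 55% in size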
Conditions: purified enterokinase, fluorogenic substrate, 485/531 nm; series mostly up to 38.3 µM
Summary of the method: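 Cell-free counterscreen with pre-activated enterokinase alone (50 pM final) in 20mM Tris-HCl pH 8.0, 2mM CaCl2, 2mM beta-mercaptoethanol, 0.05% CHAPS; compound preincubation 30 min RT, reporter substrate 25nM final, fluorescence read after 10 min (Ex 485/Em 531).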
Potency is the fitted concentration of half-maximal effect.

Row | SMILES | Potency
1 | CN(C)C=Nc1ncc2c3ccccc3n(CCN(C)C)c2c1C#N | inactive
2 | O=C(CSc1nccc(=O)[nH]1)N1N=C2/C(=C/c3ccco3)CCCC2C1c1ccco1 (stereo unspecified) | 8.91 µM (active)
3 | C[C@H](CO)N1C[C@H](C)[C@@H](CN(C)S(=O)(=O)c2ccc(Cl)cc2)Oc2ccc(NS(=O)(=O)c3ccccc3)cc2CC1=O | inactive
4 | Cc1cc(C)n(C(=O)c2cccc(S(=O)(=O)N3CCCC3)c2)n1 | inactive
5 | O/N=C/c1ccccc1OCc1ccccc1F | inactive
6 | CCOc1ccc(NC(=O)c2cccc(-n3cnnn3)c2)cc1 | inactive
7 | C=C(C)COc1ccc(-c2[nH]ncc2Oc2ccccc2OCC)c(O)c1 | inactive
8 | N=C1C(c2nc3ccccc3c(=O)[nH]2)=C(O)CN1CCc1ccccc1 | inactive
9 | CCn1c(=O)c(C(=O)Nc2ccccc2S(N)(=O)=O)c(O)c2ccccc21 | 11.2 µM (active)
10 | O=C(Nc1ccncc1)c1ccc(S(=O)(=O)Nc2ccccc2)cc1 | 3.55 µM (active)
11 | COc1ccc(CCNC(=O)Cc2cc(=O)[nH]c(=O)[nH]2)cc1OC | inactive
12 | CCCCCCCCCCOC(=O)Cn1c(COc2ccccc2C)[n+](C)c2ccccc21 | 5.62 µM (active)
13 | Cc1ccc(/C=C/S(=O)(=O)N2CCC(C(=O)O)CC2)cc1 | inactive
14 | CC[n+]1c(/C=C/N(C)c2ccccc2)n(-c2ccccc2)c2ccc(-c3nc4ccccc4s3)cc21 | 10 µM (active)
15 | CC1(C(=O)O)Sc2[nH]c(=O)sc2C2c3ccccc3OC(=O)C21 (stereo unspecified) | inactive
16 | O=C(N/N=C1\CC(c2ccccc2)Oc2ccccc21)c1ccc(O)cc1 (stereo unspecified) | inactive
